Giardia kill: Small Molecules that selectively kill Giardia lamblia: qHTS; Giardia lamblia trophozoite viability; activity change, % at 7.66 µM, hits read low; 340,000 compounds, 0.15% hits; AID 540267, 2011; in the data active = activity change below about -80%; inconclusive = between about -30% and that limit;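 also: parasites exposed to compound for two days anaerobically before the ATP read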
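Anaerobic 48 hrs incubation at 37 deg C of 100 trophozoites/well with test compounds; ATPLite 1-Step luminescence, 15-30 min RT, reports cellular ATP as viability.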
Vif-APOBEC3F blk: qHTS for Inhibitors of Vif-A3F Interactions: qHTS; 390,000 compounds, 0.2% hits; HeLa A3F-eYFP + Vif (tagged APOBEC3F with the HIV-1 protein that degrades it), YFP fluorescence increase; Potency, µM (doses to about 46.1 µM); also: nearly all actives have a fitted effect of over 65% in size
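HeLa cells stably expressing Vif plus C-terminally eYFP-tagged A3F were seeded, incubated overnight at 37 deg C, dosed with compound, incubated overnight again at 37 deg C. Yellow fluorescence (Ex 488/Em 500-530) reported blocked Vif-mediated A3F-eYFP degradation.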
IL-1B inflam inh: qHTS for Inhibitors of Inflammasome Signaling: IL-1-beta AlphaLISA Primary Screen. THP-1 LPS/ATP IL-1B secretion, AlphaLISA, 16 h; hits give low values. activity change, % at 57.5 µM. 360,000 compounds, 4.7% hits. AID 743279, 2014; in the data active = activity change below about -50%; inconclusive = mostly about -30% to -49%
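THP-1 cells pretreated 1 hr with compounds (up to 57.5 uM final), then stimulated with LPS (250 ng/mL final) plus ATP (1.25 mM final); secreted IL-1B measured by AlphaLISA after 16 hr, decreased signal indicating inhibition.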
Vif-A3G inh: qHTS for Inhibitors of Vif-A3G Interactions: qHTS | HeLa A3G-eYFP + Vif (tagged APOBEC3G with the HIV-1 protein that degrades it), YFP fluorescence, overnight | Potency, µM (top dose mostly 46.1 µM), hits mostly inhibitors | 410,000 compounds, 0.076% hits | AID 602310, 2012; also: nearly all actives have a fitted effect of over 60% in size
Target sequence (Q9HC16 whole entry, looked up): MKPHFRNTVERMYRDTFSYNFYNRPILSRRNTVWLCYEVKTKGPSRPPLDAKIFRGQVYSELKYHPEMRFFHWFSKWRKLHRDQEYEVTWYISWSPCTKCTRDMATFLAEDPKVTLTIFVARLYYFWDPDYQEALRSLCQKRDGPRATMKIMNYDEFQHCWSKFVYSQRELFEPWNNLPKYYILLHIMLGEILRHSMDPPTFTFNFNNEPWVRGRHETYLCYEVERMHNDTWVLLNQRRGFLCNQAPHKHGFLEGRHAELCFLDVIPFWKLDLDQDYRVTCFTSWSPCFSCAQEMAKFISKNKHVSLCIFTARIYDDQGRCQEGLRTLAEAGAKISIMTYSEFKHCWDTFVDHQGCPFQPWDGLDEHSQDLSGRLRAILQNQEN
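HeLa cells stably expressing Vif and C-terminally eYFP-tagged A3G, seeded overnight at 37 deg C, then exposed to compound by pintool overnight at 37 deg C. Rise in yellow fluorescence (Ex 488/Em 500-530, Acumen) marks blocked Vif-driven A3G degradation.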
SW480 rereplic: A quantitative high throughput screen for small molecules that induce DNA re-replication in SW480 colon adenocarcinoma cells; 340,000 compounds, 1.8% hits; AID 624297, 2012; Potency, µM (doses to about 46.1 µM), actives largely listed as activators; SW480 DNA re-replication, Hoechst DNA content imaging, 48 h; also: nearly all actives have a fitted effect of over 55% in size
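250 cells/well; 23 nL cpd via pin tool; 48 hr, 37 C, 5% CO2; Hoechst 40 min; imager read of total nuclear intensity, ex 405/em 500-530 nm.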
MCF10A rereplic: A quantitative high throughput screen for small molecules that induce DNA re-replication in MCF 10a normal breast cells; MCF 10A DNA re-replication, Hoechst nuclear intensity, 48 h; Potency, µM (titrated, usually from 46.1 µM), usual class: activators; 350,000 compounds, 2.9% hits; also: nearly all actives have a fitted effect of over 50% in size
Hits are given with their value; n = inactive; u = inconclusive; x = not tested or not shown. An excerpt weighted towards active compounds, which were near 6.9% of everything screened. Unless noted, calls follow the shape of the dose curve; as a rule, active = well fitted curve in the direction sought with a large enough effect; inconclusive = small, poorly fitted or top-dose-only effect, or another doubt; inactive = no such curve, though single readings can be large; an effect the other way counts as inactive or inconclusive.

SMILES	Giardia kill	Vif-APOBEC3F blk	IL-1B inflam inh	Vif-A3G inh	SW480 rereplic	MCF10A rereplic
COCCCn1c(=N)c(C(=O)NC2CCCC2)cc2c(=O)n3cccc(C)c3nc21	x	n	x	n	x	x
N#CCSc1ccccc1NC(=O)COC(=O)CCNC(=O)c1ccc([N+](=O)[O-])cc1	n	22.4µM	n	n	n	n
COc1ccccc1/C=C/C1C(C(=O)OCC(C)C)=C(C)N=C2SCCC(=O)N21 (centres undefined)	n	n	-68.7	n	n	u
Cc1ccc(-n2nc(-c3ccc(F)cc3)c3cnc4cc5c(cc4c32)OCO5)cc1C	x	n	x	n	x	x
NC(=S)NS(=O)(=O)c1ccc(N)cc1	x	x	x	x	n	n
Cc1ccccc1-n1nnnc1Sc1nnnn1-c1ccccc1	n	n	-115.7	n	u	14.6µM
COc1ccccc1CCNc1ncnc2nc[nH]c12	n	x	x	n	x	x
CCc1c(C)sc(NC(=O)c2cc(-c3ccc(O)cc3)on2)c1C#N	n	n	n	n	15µM	12µM
Cc1ccc(S(=O)(=O)NC(C)(C)CN2CCNCC2)cc1	n	n	n	n	21µM	u
CC(NC(=O)c1ccc([N+](=O)[O-])o1)C1CC2CCC1C2 (centres undefined)	u	n	-92	u	10µM	12µM
Cc1ccc(NC(=O)c2nnn(-c3ccc4c(c3)OCCO4)c2N)cc1	n	n	-90	n	n	n
CSc1nsc(/C=C/Nc2ccc(C(=O)O)cc2)c1C#N	n	u	n	u	u	5.17µM
Cc1ccc(SCCNC(=O)c2ccccc2)cc1	n	n	n	n	n	n
CN(C(=O)CC1C(=O)NCCN1Cc1ccoc1)C1CCOCC1 (centres undefined)	n	n	n	n	n	n
O=C(NCc1ccc2c(c1)OCO2)C1CC(c2ccccc2O)=NO1 (centres undefined)	n	n	n	n	n	u
COc1ccc(N2CCN(C(=O)CCCN3C(=O)c4cccc5cccc(c45)C3=O)CC2)cc1	n	n	n	n	n	n
CCCN1CCC2(CC1)C(C#N)=C(N)Oc1c2sc2nc(C)cc(C)c12	n	n	n	n	n	n
CC(OC(=O)c1ccc([N+](=O)[O-])s1)C(=O)NC1CCCCC1C (centres undefined)	-86	u	n	n	n	n
Cc1cc(Nc2nc3ccccc3c3nnc(C)n23)ccc1Br	x	n	x	n	x	x
O=C(CNc1cccc([N+](=O)[O-])c1)NC(=O)NC1CCCCC1	n	n	-52	n	n	n
Cc1ccccc1N(CC(=O)N/N=C/c1ccc(Cl)cc1)C(=O)c1ccccc1	n	n	u	n	u	25.9µM
CN(C)c1ccc(/C=C/c2nc3ccccc3o2)cc1	x	x	x	n	x	x
Cc1cccn2c(=O)c3cc(C(=O)NCCN4CCOCC4)c(=N)n(CCN4CCOCC4)c3nc12	n	n	n	n	26µM	12µM
Cc1cc(C(=O)Nc2c(C)nc3ccccn3c2=O)ccc1[N+](=O)[O-]	x	n	x	n	x	x
O=C(N/N=C/c1ccc(C(F)(F)F)cc1)c1ccc(O)cc1	n	n	u	n	n	n
SMILES	Giardia kill	Vif-APOBEC3F blk	IL-1B inflam inh	Vif-A3G inh	SW480 rereplic	MCF10A rereplic
Clc1ccccc1C(c1ccccc1)(c1ccccc1)n1ccnc1	n	n	n	n	n	14µM
OC1(c2cccc(C(F)(F)F)c2)CCN(Cc2nnnn2CCc2ccccc2)CC1	n	n	n	n	n	n
COc1ccccc1C=NN=C(N)C(N)=NN=Cc1ccccc1OC	n	n	n	n	n	n
Clc1ccc(Nc2ncnc3ccc(Br)cc23)cc1	n	n	n	n	n	u
CCN(CC)c1ccc(/C=C/c2cccc[n+]2C)c(OC)c1	n	n	-92	7.9µM	18µM	u
CCCN(CCC)C(=O)Cn1c(=O)n(-c2ccc(C)c(C)c2)c(=O)c2c3c(sc21)CCCCC3	x	n	x	n	x	x
Cc1ccccc1N(CC(=O)N/N=C/c1ccc(F)cc1)C(=O)c1ccccc1	n	n	n	n	n	n
O=C(CSc1nncc2ccccc12)Nc1ccc(F)cc1	n	n	-84	n	n	n
CC1Cc2ccccc2N1C(=O)CSc1ncc(-c2ccc(F)cc2)n1C (centres undefined)	n	n	-77	n	n	n
CN(C)/C=C(\C#N)S(=O)(=O)C(C)(C)C	n	n	n	n	n	5.2µM
CCN(CC)S(=O)(=O)c1ccc(O)c(C(=O)OCC(=O)Nc2ccc(OC(F)(F)F)cc2)c1	n	n	-52	n	n	u
COc1ccc(N/C(N)=N/c2nc(C)cc(C)n2)cc1	x	n	n	n	x	x
COc1ccc(N2CCN(S(=O)(=O)CCNC(=O)c3c(F)cccc3Cl)CC2)cc1	x	n	x	n	x	x
O=C(NCCc1ccccc1)c1nn(-c2ccc(F)cc2)nc1CO	x	n	x	n	x	x
CCc1ccc(NC(=O)Cn2c(=O)n(-c3ccc(OC)cc3)c(=O)c3ccc(C(=O)NCc4ccc(C)cc4)cc32)cc1	x	n	x	n	x	x
CC(=O)c1cc(-c2ccccc2)n(CC(=O)NCc2ccccc2C)c1C	x	n	x	n	x	x
CCCN1CNc2c(c(=O)[nH]c(=S)n2CCc2ccccn2)C1	n	x	x	x	x	x
CCOC(=O)NC1CCc2cc(OC)c(OC)c(OC)c2-c2ccc(SC)c(=O)cc21 (centres undefined)	n	n	n	n	0.037µM	u
Cc1sc2ncnc(SCc3ccco3)c2c1C	n	n	n	u	n	15µM
C/C(CC(=O)Nc1ccc(C)c(Cl)c1)=N\NC(=O)Cc1ccccc1	n	n	n	n	n	n
CC1CCCC(C)N1CCCNC(=O)c1ccc2c(c1)NC(=O)c1ccccc1S2 (centres undefined)	n	n	-71.3	n	n	n
COc1ccc(NC(=O)c2oc3ccccc3c2NC(=O)c2cccc(F)c2)c(OC)c1	x	n	x	n	x	x
CC(C)CCN(C(=O)c1csnn1)C(C(=O)NC1CCCC1)c1ccc(F)cc1 (centres undefined)	n	n	-63.3	n	n	n
CC1CCN(c2nc3ccccc3nc2C(C#N)C(=O)OC2CCCCC2)CC1 (centres undefined)	n	n	n	n	n	n
COc1ccc(-c2c(-c3ccsc3)oc3ccc(N4CCOCC4)cc23)cn1	u	n	n	n	n	18µM
COc1ccc(N2CCN(c3nc(Cl)nc(Nc4ccc(F)cc4)n3)CC2)cc1	n	n	-79	n	n	u
Cc1ccc(-n2c(C)cc(C(=O)NS(=O)(=O)c3ccc(C)cc3)c2C)cc1	n	n	n	n	n	n
COc1ccccc1C=NN=C(NN=Cc1ccccc1OC)NN=Cc1ccccc1OC	n	n	-82	n	u	n

Screening data deposited in PubChem BioAssay by National Center for Advancing Translational Sciences (NCATS).
